Screening data deposited in PubChem by Broad Institute.
Hedgehog inh – blocks Sonic Hedgehog signaling | Shh-LIGHT2 Gli-luciferase reporter, 30 h | inhibition, % (concentration not given with the values) | actives 2.1% (n = 22,000) | AID 2313;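 active = mean inhibition across valid replicates above about 65%, limit read from the data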;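 also: pathway switched on by Shh-conditioned medium diluted 1 in 25 in low serum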
MITF inhib – inhibitors of MITF | TRPM1 promoter luciferase, luminescence, 24 h | inhibition, % (no concentration beside the values) | actives 0.28% (n = 37,000); in the data active = inhibition above about 85%;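 also: human melanocyte line stably carrying TRPM1 promoter luciferase reporter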
BJeLR viability – lowers viability of BJeLR cells. BJeLR fibroblasts viability, CellTiterGlo ATP luminescence, 48 h; HRASV12, hTERT and SV40 LT/ST transformed. viability loss activity score, % (test concentration not listed). actives 0.64% (n = 30,000); in the data active = viability loss activity score above about 50%;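 also: higher score means fewer live cells and less ATP luminescence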
The depositor's hits bear a star. This is one part of a sample in which hits are shown more often than they occur.

Screening CC(C)[C@]12O[C@H]1[C@@H]1O[C@]13[C@]1(O[C@H]1C[C@H]1C4=C(CC[C@@]13C)C(=O)OC4)[C@@H]2O returned Hedgehog inh 29, MITF inhib 74 and BJeLR viability 90*.
`CC(=O)OCC(=O)[C@H]1CC[C@H]2[C@@H]3CC[C@H]4C[C@H](O)CC[C@]4(C)[C@H]3C(=O)C[C@]12C` gave Hedgehog inh -54, MITF inhib 16 and BJeLR viability -4.
`CC[C@H]1CN2CC[C@H]1C[C@@H]2[C@@H](O)c1ccnc2ccc(OC)cc12` gave Hedgehog inh 17, MITF inhib -4 and BJeLR viability -4.
`C[C@H]1O[C@@H](O[C@H]2C[C@@H](O)[C@]3(CO)C4C(CC[C@]3(O)C2)[C@@]2(O)CC[C@H](C3=CC(=O)OC3)[C@@]2(C)C[C@H]4O)[C@@H](O)[C@@H](O)[C@H]1O` (some centres undefined) gave Hedgehog inh -22, MITF inhib 31 and BJeLR viability 117*.
CN1CCC2=C[C@H](O)[C@H]3OC(=O)c4cc5c(cc4[C@H]3[C@@H]21)OCO5 was read as Hedgehog inh -5, MITF inhib 3 and BJeLR viability -10.
Screening COC(=O)c1c(C)n(CCCOC(C)C)c2c1cc(O)c1ccccc12 returned MITF inhib 13.
`CCN(CC)P1(=O)OC(C)(C)CC1(C)O` (centres undefined) gave Hedgehog inh -18, MITF inhib -11 and BJeLR viability 1.
Screening CC(=O)OC1CCC2(C)C(CC[C@@H]3[C@@H]2CCC2(C)C(C4=CC(=O)OC4)CCC32O)C1 (some centres undefined) returned Hedgehog inh -5, MITF inhib 11 and BJeLR viability 89*.
C[C@@H]1O[C@@H](O[C@H]2C[C@@H](O)[C@]3(CO)C4C(CC[C@]3(O)C2)[C@@]2(O)CC[C@H](C3=CC(=O)OC3)[C@@]2(C)C[C@H]4O)[C@H](O)[C@H](O)[C@H]1O (some centres undefined) was read as Hedgehog inh -16, MITF inhib 7 and BJeLR viability 119*.
`COC1CC(OC2CCC3(C)C(CCC4(O)C3CC(OC(=O)c3ccccc3)C3(C)C(O)(C(C)=O)CCC43O)C2)OC(C)C1OC1CC(OC)C(OC2OC(C)C(O)C(OC)C2O)C(C)O1` (centres undefined) gave Hedgehog inh -2, MITF inhib -7 and BJeLR viability -7.
`C[C@@H]1CCC/C=C/[C@H]2C[C@@H](O)C[C@@H]2[C@@H](O)/C=C\C(=O)O1` gave Hedgehog inh 101*, MITF inhib 87* and BJeLR viability 39.
For CN(C)C(=O)Oc1cccc(N)c1 the results were BJeLR viability 0.
Screening CC(=O)O[C@H]1CC[C@]2(C=O)[C@H]3CC[C@]4(C)[C@@H](C5=CC(=O)OC5)CC[C@]4(O)[C@@H]3CC[C@]2(O)C1 returned Hedgehog inh 4, MITF inhib 45 and BJeLR viability 111*.
Screening Cc1cc(C(F)F)n2nc(C(=O)Nc3ccc4c(C(F)(F)F)cc(=O)oc4c3)nc2n1 returned MITF inhib -17.
`Cc1cc(C(F)F)n2nc(C(=O)Nc3ccc(Cl)cc3C(=O)c3ccccc3)nc2n1` gave MITF inhib -2.
Screening Cc1ccccc1OCCCn1cc(C(=O)C2CC2)c2ccccc21 returned BJeLR viability 7.
